In the assay the test system is FLX1 + dox-induced PRKAR1A G325D. In words: difference in log2 fold change of viability vs plate median (dox-induced PRKAR1A G325D minus uninduced); higher = compound less effective when PKA is inhibited. As to conditions: concentration: not stated (2 or 5 uM); 5 days. As for the experimental part: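 For each plate a log2 fold change vs the plate median was derived, and the values without dox were subtracted from those with dox, averaged over three biological replicates.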

In the case of `CCc1cnn2c(NCc3ccc[n+]([O-])c3)cc(N3CCCC[C@H]3CCO)nc12`, the “difference in log2 fold change of viability” value (“difference in log2 fold change” below) worked out at 0.265. `CCN(CC)CCCCNc1ncc2cc(-c3cc(OC)cc(OC)c3)c(NC(=O)NC(C)(C)C)nc2n1`: the “difference in log2 fold change” value was -0.527. Take `Oc1ccc(Nc2nc(-c3ccc(Cl)cc3)cs2)cc1`: the “difference in log2 fold change” value is -0.56.

`N#CCNC(=O)c1ccc(-c2ccnc(Nc3ccc(N4CCOCC4)cc3)n2)cc1` [Momelotinib (CYT387)]: the “difference in log2 fold change” value was 0.708. As for `CO[C@H]1C[C@@H]2CC[C@@H](C)[C@@](O)(O2)C(=O)C(=O)N2CCCC[C@H]2C(=O)O[C@H]([C@H](C)C[C@@H]2CC[C@@H](OC(=O)C(C)(CO)CO)[C@H](OC)C2)CC(=O)[C@H](C)/C=C(\C)[C@@H](O)[C@@H](OC)C(=O)[C@H](C)C[C@H](C)/C=C/C=C/C=C/1C`, the “difference in log2 fold change” value worked out at 0.457.

The values above are taken from the supplement of paper PMC9925115.
